Assay results published in PubChem BioAssay (NCATS).
Results filed as inconclusive are left out. Calls of active or inactive are those of the source. Calls come from the whole dose curve; as a rule, active = well fitted curve in the direction sought with a large enough effect; inconclusive = small, poorly fitted or top-dose-only effect, or another doubt; inactive = no such curve, though single readings can be large; an effect the other way counts as inactive or inconclusive. Where a SMILES comes first, the peptide text is derived from it. [ ]: non-standard residue; d: D form. pGlu = O=C1CC[C@@H](C(=O)O)N1

Tests used:
[1] = qHTS of pediatric cancer cell lines to identify multiple opportunities for drug repurposing: Primary screen for NB-EBc1 cells (AID 1347095)
Outline: (§1)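 Phenotypic viability qHTS, 48 h compound exposure, CellTiter-Glo luminescence read-out; multi-concentration dosing so that potency and efficacy derive directly from the primary screen's curves.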

[2] = qHTS of pediatric cancer cell lines to identify multiple opportunities for drug repurposing: Primary screen for U-2 OS cells (AID 1347096); note: nearly all actives have a fitted effect of over 50% in size
Outline: (§2)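 Cells (500-1,000/well) in growth media were settled 5 h at 37 degrees C, then given compounds for 48 h. Viability was read as CellTiter-Glo luminescence. Primary runs used MIPE at 11 points (0.78 nM-46 µM) and NPC at 8 points (0.59 nM-46 µM); follow-ups used 11 points.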

[3] = qHTS of pediatric cancer cell lines to identify multiple opportunities for drug repurposing: Primary screen for Saos-2 cells (AID 1347097); note: nearly all actives have a fitted effect of over 40% in size
Outline: as §1

[4] = qHTS of pediatric cancer cell lines to identify multiple opportunities for drug repurposing: Primary screen for SK-N-SH cells (AID 1347098); note: nearly all actives have a fitted effect of over 65% in size; note: potency is the fitted concentration of half-maximal effect
Outline: (§3)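 Cells (500-1,000/well) rested 5 h, then received compounds for 48 h; metabolically active cells were measured by CellTiter-Glo luminescence. Final concentrations spanned up to 46 µM (MIPE, 11-point) or 0.59 nM-46 µM (NPC, 8-point) in primary screens, 11-point in follow-ups.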

[5] = qHTS of pediatric cancer cell lines to identify multiple opportunities for drug repurposing: Primary screen for NB1643 cells (AID 1347099); note: nearly all actives have a fitted effect of over 50% in size
Outline: as §1

[6] = qHTS of pediatric cancer cell lines to identify multiple opportunities for drug repurposing: Primary screen for BT-12 cells (AID 1347101); note: nearly all actives have a fitted effect of over 25% in size
Outline: as §3

[7] = qHTS of pediatric cancer cell lines to identify multiple opportunities for drug repurposing: Primary screen for Rh18 cells (AID 1347102); note: nearly all actives have a fitted effect of over 65% in size
Outline: as §2

[8] = qHTS of pediatric cancer cell lines to identify multiple opportunities for drug repurposing: Primary screen for OHS-50 cells (AID 1347103); note: nearly all actives have a fitted effect of over 40% in size; note: potency is the fitted concentration of half-maximal effect
Outline: as §3

[9] = qHTS of pediatric cancer cell lines to identify multiple opportunities for drug repurposing: Primary screen for RD cells (AID 1347104); note: nearly all actives have a fitted effect of over 55% in size
Outline: as §1

[10] = qHTS of pediatric cancer cell lines to identify multiple opportunities for drug repurposing: Primary screen for MG 63 (6-TG R) cells (AID 1347105); note: nearly all actives have a fitted effect of over 50% in size
Outline: as §1

[11] = qHTS of pediatric cancer cell lines to identify multiple opportunities for drug repurposing: Primary screen for control Hh wild type fibroblast cells (AID 1347106);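 note: series mostly up to about 46 µM; a drop in luminescence marks cytotoxicity and a rise apparent proliferation; nearly all actives have a fitted effect of over 55% in size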
Outline: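 Viability after 48 h compound treatment at 37C, 500-1,000 cells/well, read as ATP luminescence with CellTiter-Glo. Primary screens used 11-point (MIPE, 0.78 nM-46 µM) or 8-point (NPC, 0.59 nM-46 µM) final concentrations; follow-up screens used 11-point dilutions.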

[12] = qHTS of pediatric cancer cell lines to identify multiple opportunities for drug repurposing: Primary screen for Rh30 cells (AID 1347107); note: series mostly up to about 46 µM; nearly all actives have a fitted effect of over 75% in size
Outline: as §2

[13] = qHTS of pediatric cancer cell lines to identify multiple opportunities for drug repurposing: Primary screen for Rh41 cells (AID 1347108);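 note: series mostly up to about 46 µM; luminescence drop marks cytotoxic hits; nearly all actives have a fitted effect of over 70% in size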
Outline: as §1

[14] = qHTS of pediatric cancer cell lines to identify multiple opportunities for drug repurposing: Primary screen for LAN-5 cells (AID 1347100)
Outline: as §2

[15] = qHTS of pediatric cancer cell lines to identify multiple opportunities for drug repurposing: Confirmatory screen for NB1643 cells (AID 1347109); note: nearly all actives have a fitted effect of over 45% in size
Outline: as §2

[16] = qHTS of pediatric cancer cell lines to identify multiple opportunities for drug repurposing: Confirmatory screen for A673 cells (AID 1347110);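 note: cells exposed to compound for 48 h before the viability read; nearly all actives have a fitted effect of over 65% in size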
Outline: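 Cells plated at 500-1,000/well were treated five hours later with multi-point dilutions up to 46 µM final. After two days, CellTiter-Glo was added and luminescence read.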

[17] = qHTS of pediatric cancer cell lines to identify multiple opportunities for drug repurposing: Confirmatory screen for SK-N-MC cells (AID 1347111);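 note: potency is the fitted concentration of half-maximal effect; cells exposed to compound for 48 h before the readout; nearly all actives have a fitted effect of over 70% in size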
Outline: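 Metabolically active cells were quantified by ATP-dependent luminescence (CellTiter-Glo, 15 min at room temperature) following 48 h treatment. Cells had been plated at 500-1,000 per well and settled for 5 h beforehand.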

[18] = qHTS of pediatric cancer cell lines to identify multiple opportunities for drug repurposing: Confirmatory screen for LAN-5 cells (AID 1347113); note: nearly all actives have a fitted effect of over 65% in size
Outline: as §2

[19] = qHTS of pediatric cancer cell lines to identify multiple opportunities for drug repurposing: Confirmatory screen for NB-EBc1 cells (AID 1347115);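 note: cells exposed to compound for 48 h before the viability read; nearly all actives have a fitted effect of over 45% in size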
Outline: as §2

[20] = qHTS of pediatric cancer cell lines to identify multiple opportunities for drug repurposing: Confirmatory screen for DAOY cells (AID 1347114); note: nearly all actives have a fitted effect of over 65% in size
Outline: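 Viability measured as metabolically active cells via CellTiter-Glo luminescence following 48 hours of compound exposure, 11-point dilutions in confirmatory testing. 500-1,000 cells/well plated 5 hours before dosing; controls were DMSO and 2.3 µM bortezomib.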

Measured: Potency

COc1ccc2nc(SCc3ncc(C)c(OC)c3C)[nH]c2c1
not listed: [14] | [15] | [16] | [17] | [18] | [19] | [20]
inactive: all other assays above

CSCC[C@H](NC(=O)[C@H](Cc1c[nH]c2ccccc12)NC(=O)CCNC(=O)OC(C)(C)C)C(=O)N[C@@H](CC(=O)O)C(=O)N[C@@H](Cc1ccccc1)C(N)=O
not listed: [6] | [15] | [16] | [17] | [18] | [19] | [20]
inactive: all other assays above

Nc1ncnc2c1ncn2Cc1c(F)cccc1Cl
not listed: [6] | [15] | [16] | [17] | [18] | [19] | [20]
inactive: all other assays above

CO/N=C(/C(=O)N[C@@H]1C(=O)N2C(C(=O)O)=C(Cn3nnc(C)n3)CS[C@H]12)c1csc(N)n1
not listed: [12] | [14] | [15] | [16] | [17] | [18] | [19] | [20]
inactive: all other assays above

OC[C@]1(O)OC[C@@H](O)[C@H](O)[C@@H]1O
not listed: [6] | [11] | [15] | [16] | [17] | [18] | [19] | [20]
inactive: all other assays above

Nc1ccc(C(=O)N2CC3CC(CN(Cc4ccccc4)C3)C2)cc1
not listed: [13] | [14] | [15] | [16] | [17] | [18] | [19] | [20]
inactive: all other assays above

CC[N+]1(CC)CCC(=C(c2ccccc2)c2ccccc2)C1C (stereo unspecified)
inactive: [1] | [2] | [3] | [4] | [5] | [14] | [7] | [9] | [10]

Cc1c(F)cc2c(=O)c(C(=O)O)cn3c2c1CCC3C (stereo unspecified)
inactive: [1] | [2] | [3] | [4] | [5] | [14] | [7] | [9] | [10] | [11] | [12]

COC(=O)c1cc(Cl)ccc1OC
not listed: [6] | [15] | [16] | [17] | [18] | [19] | [20]
inactive: all other assays above

COc1cc2nc(Cl)nc(N)c2cc1OC
inactive: [1] | [2] | [3] | [4] | [5] | [14] | [7] | [8] | [9] | [11] | [13]

CCN1C(=O)c2ccccc2C1Nc1ccc(OCCN2CCCCC2)cc1 (stereo unspecified)
not listed: [6] | [15] | [16] | [17] | [18] | [19] | [20]
inactive: all other assays above

COc1ccccc1N1CCN(CC(O)COc2cc(OC)c(OC)c(OC)c2)CC1 (stereo unspecified)
inactive: [1] | [2] | [3] | [4] | [5] | [6] | [7] | [8] | [9] | [10] | [12]

O=C(CCC1CCN(Cc2ccccc2)CC1)c1ccc2c(c1)NCCCC2
active: [4] 30.7 µM
inactive: [1] | [2] | [3] | [5] | [14] | [7] | [10] | [11] | [13]

Cc1cc(CCCOc2c(C)cc(-c3noc(C(F)(F)F)n3)cc2C)on1
active: [8] 19.5 µM
not listed: [6] | [15] | [16] | [17] | [18] | [19] | [20]
inactive: all other assays above

COC(=O)C1=C(C)NC(C)=C(C(=O)OCCc2ccc(N3CCN(C(c4ccccc4)c4ccccc4)CC3)cc2)C1c1cccc([N+](=O)[O-])c1 (stereo unspecified)
not listed: [6] | [12] | [15] | [16] | [17] | [18] | [19] | [20]
inactive: all other assays above

OCCOCCN1CCN(C(c2ccccc2)c2ccc(Cl)cc2)CC1 (stereo unspecified)
inactive: [1] | [2] | [3] | [4] | [5] | [14] | [7] | [9] | [11] | [12] | [13]

CC(CCc1ccc2c(c1)OCO2)NN (stereo unspecified)
not listed: [14] | [15] | [16] | [17] | [18] | [19] | [20]
inactive: all other assays above

CCCCCOc1ccc(C2SC(=O)NC2=O)cc1OCC (stereo unspecified)
not listed: [6] | [8] | [15] | [16] | [17] | [18] | [19] | [20]
inactive: all other assays above

CC(C)(Oc1ccc(Cl)cc1)C(=O)OCCCOC(=O)C(C)(C)Oc1ccc(Cl)cc1
not listed: [14] | [15] | [16] | [17] | [18] | [19] | [20]
inactive: all other assays above

Nc1c(NC/C=C\COc2cc(CN3CCCCC3)ccn2)c(=O)c1=O
not listed: [6] | [12] | [15] | [16] | [17] | [18] | [19] | [20]
inactive: all other assays above

CCCC(=O)O[C@]1(C(=O)COC(=O)CC)CC[C@H]2[C@@H]3CCC4=CC(=O)CC[C@]4(C)[C@H]3[C@@H](O)C[C@@]21C
active: [17] 6.57 µM
not listed: [11] | [14] | [20]
inactive: all other assays above

C[C@H](CN1CCCC1)C(=O)c1ccc(C(F)(F)F)cc1
not listed: [14] | [15] | [16] | [17] | [18] | [19] | [20]
inactive: all other assays above

CC(=O)CC/C=C(\C)CC/C=C(\C)CC/C=C(\C)CCC=C(C)C
not listed: [14] | [15] | [16] | [17] | [18] | [19] | [20]
inactive: all other assays above

O=C1CC[C@H](C(=O)N2CCCCC2)N1
not listed: [6] | [15] | [16] | [17] | [18] | [19] | [20]
inactive: all other assays above

Cc1coc2ccccc2c1=O
not listed: [6] | [15] | [16] | [17] | [18] | [19] | [20]
inactive: all other assays above

CCOC(=O)O[C@]1(C(=O)OCCl)CC[C@H]2[C@@H]3CCC4=CC(=O)C=C[C@]4(C)[C@H]3[C@@H](O)C[C@@]21C
not listed: [6] | [7] | [13] | [17] | [19]
inactive: all other assays above

CCN1CCCC1CN (stereo unspecified)
not listed: [6] | [15] | [16] | [17] | [18] | [19] | [20]
inactive: all other assays above

CCNC(=O)[C@@H]1CCCN1C(=O)[C@H](CCCN=C(N)N)NC(=O)[C@H](CC(C)C)NC(=O)CNC(=O)[C@H](Cc1ccc(O)cc1)NC(=O)[C@H](CO)NC(=O)[C@H](Cc1c[nH]c2ccccc12)NC(=O)[C@H](Cc1cnc[nH]1)NC(=O)[C@@H]1CCC(=O)N1 ([pGlu]HWSYGLRP-NHEt)
not listed: [13] | [14] | [15] | [16] | [17] | [18] | [19] | [20]
inactive: all other assays above

Cc1ccc(C(=O)C(=O)O)cc1C
not listed: [14] | [15] | [16] | [17] | [18] | [19] | [20]
inactive: all other assays above

Cc1sccc1Br
not listed: [6] | [15] | [16] | [17] | [18] | [19] | [20]
inactive: all other assays above

Clc1ccc2c(c1)Nc1ccccc1S2
not listed: [6] | [8] | [15] | [16] | [17] | [18] | [19] | [20]
inactive: all other assays above

CC(C(=O)O)c1ccc(/C=C2\CCCCC2=O)cc1 (stereo unspecified)
not listed: [6] | [15] | [16] | [17] | [18] | [19] | [20]
inactive: all other assays above

CC(=O)OCC[N+](C)(C)C
inactive: [1] | [2] | [3] | [4] | [5] | [14] | [8] | [9] | [10] | [12]

Cn1c(=O)c2c(ncn2CC(=O)O)n(C)c1=O
inactive: [1] | [2] | [3] | [4] | [5] | [14] | [7] | [8] | [9] | [11] | [13]

Cc1ccc(C(C)OC(=O)C2(C)CCC(C(=O)O)C2(C)C)cc1 (stereo unspecified)
inactive: [1] | [2] | [3] | [4] | [5] | [14] | [7] | [9] | [11] | [12] | [13]
